# Measurements reported in paper PMC4552634, “A New Set of Chemical Starting Points with Plasmodium falciparum Transmission-Blocking Potential for Antimalarial Drug Discovery” (PLoS ONE, 2015).
# About 3,200 (25%) of roughly 13,000 compounds showed an effect of 50% or more. This is one part of the list.
# Tested on: P. falciparum stage V gametocytes
# Design: BacTiter-Glo ATP luminescence viability of purified stage V gametocytes in 384-well plates, per cent inhibition versus DMSO
# Settings: 48 h, 5 µM; inhibitor
row,Compound,% Inhibition
1,CC(=O)Nc1cc(C(=O)Nc2cccc(-c3cccc(-c4nc5c(C)cccc5[nH]4)c3)c2)ccc1C [TCMDC-137040],72.59%
2,Cc1ccc2[nH]c(-c3ccc(C(=O)NCc4ccc(Cl)c(Cl)c4)cc3)nc2c1C [TCMDC-140450],11.51%
3,Cn1c(=O)n(C)c2cc(CNCCNc3ccnc4cc(Cl)ccc34)ccc21 [TCMDC-125236],26.13%
4,Cc1cccc2[nH]c(-c3ccc(-c4cccc(CN5CCC(C(N)=O)CC5)c4)cc3)nc12 [TCMDC-132694],-8.961%
5,Cc1ccccc1CNc1nccc(NCCC(=O)Nc2ccccc2)n1 [TCMDC-134913],50.88%
6,COc1cc2nc(N3CCC(CCCC4CCNCC4)CC3)nc(NCc3ccccn3)c2cc1OC [TCMDC-138494],104%
7,CC(=O)Nc1ccc(CN(Cc2ccc(F)cc2)Cc2ccc3c(c2)OCO3)cc1 [TCMDC-140255],12.12%
8,COc1ccc(C2CC(=O)C3=C(C2)NC(C)=C(C(=O)OC(C)C)C3c2cccc(O)c2)cc1OC (stereo not drawn) [TCMDC-125636],49.05%
9,Cc1ccc(N2CCc3c(-c4cc5cccnc5nc4C)cc(C)nc32)c(Cl)c1 [TCMDC-136379],19.51%
10,CC(C)(C)CCOC(=O)N1CCc2c(cc(O)c(O)c2Cl)C(c2ccc(O)cc2)C1 (stereo not shown) [TCMDC-141981],-77.14%
11,N#Cc1ccc2c(c1)CCN(CCCn1c(-c3ccc4ccccc4c3)nc3ccncc31)CC2 [TCMDC-135551],19.09%
12,CC(C)NCc1cccc(-c2ccc(NC(=O)c3ccc(C#N)cc3)cc2)c1 [TCMDC-132669],-2.892%
13,Cc1nnc2c(NC(=O)NC(C)C)cc3cc(-c4ccc(CN5CCCCC5)cc4)ccc3n12 [TCMDC-136738],50.46%
14,Cc1cccc2nc(-c3ccc(-c4cccc(CN5CCC(CO)CC5)c4)s3)[nH]c12.O=C(O)C(F)(F)F [TCMDC-133122],24.91%
15,CCc1ccc(CN2CCC(C(=O)Nc3ccc(-c4nc5ccccc5[nH]4)cc3)CC2)o1 [TCMDC-124686],-27.59%
16,CS(=O)(=O)CCNCc1ccc(-c2ccc3c(Nc4ccc(Oc5ccccn5)cc4)ccnc3c2)o1 [TCMDC-138444],5.347%
17,CCc1cn2c3c(cc(C(=O)N[C@@H](Cc4cccc(F)c4)[C@H](O)CNC4CC4)cc13)N(C)S(=O)(=O)CC2 [TCMDC-135651],-23.22%
18,CCOc1c(CNCCCNc2nc3ccccc3[nH]2)cc(I)cc1OC [TCMDC-140105],34.54%
19,CCc1cc2c3c(N)nc(N)nc3ccc2n1C(C)CC (stereo not drawn) [TCMDC-137308],10.89%
20,CCNc1cc(C(=O)N[C@@H](Cc2ccccc2)[C@H](O)CN[C@@H](C)c2cccc(OC)c2)cc(N2CCCC2=O)c1 [TCMDC-138824],-0.5109%
21,CCOc1c(OC)ccc2c1CCN(CCN1CCC(NC(=O)c3ccc(-c4cccc(C(F)(F)F)c4C(F)(F)F)cc3)CC1)C2 [TCMDC-135432],-45.25%
22,CNC(=O)c1cc(F)c(F)cc1Nc1nc(Nc2cccc(CS(C)(=O)=O)c2)ncc1Cl [TCMDC-134060],-6.741%

row,Compound,% Inhibition
1,CCOC(=O)C(NC(=O)c1ccc([N+](=O)[O-])o1)C(C)C (stereo not shown) [TCMDC-131607],14.28%
2,O=C(Nc1ccccc1)c1ccc(N2CCC(COc3cccc(C(F)(F)F)c3)CC2)nc1 [TCMDC-134507],-9.482%
3,CC(=O)Nc1ccc(Nc2c3ccccc3nc3ccccc23)cc1 [TCMDC-124356],67.17%
4,Oc1ccc(CN2CCN(CCOC(c3ccc(F)cc3)c3ccc(F)cc3)CC2)cc1Cl [TCMDC-135691],8.088%
5,Cc1[nH]c2ccc(-c3ccccc3)cc2c(=O)c1Br [TCMDC-135426],61.46%
6,Cc1cc(N[C@@H](Cc2ccccc2)C(=O)NC2CCCC2)nc(NCCc2cccs2)n1 [TCMDC-134811],53.29%
7,CCOc1cc2ncnc(Nc3ccc(OCc4ccccc4Br)c(OC)c3)c2cc1OCC [TCMDC-131938],-6.786%
8,COc1ccc2nccc([C@@H](O)CNCCCN(C)CCOc3cc(F)cc(F)c3)c2c1 [TCMDC-141051],75.1%
9,Cc1noc(C)c1-c1cccc(CNCc2ccc(-c3ccc(-c4nc5cccc(C)c5[nH]4)cc3)cc2)c1.O=C(O)C(F)(F)F [TCMDC-133061],-10.97%
10,COc1ccc2nccc([C@@H](O)CN3CCC(NCc4cc5ccc(Cl)cc5[nH]4)CC3)c2c1 [TCMDC-140694],96.18%
11,Oc1ccc(Cl)cc1Nc1nc(C(F)(F)F)nc2ccccc12 [TCMDC-125147],-61.42%
12,COc1ccc(CC(=O)NC(CCN2CCC3(CCc4ccccc43)CC2)c2ccc(Cl)c(Cl)c2)cc1 (stereo not drawn) [TCMDC-141762],-72.25%
13,CCn1c(-c2ccccc2)cc2nnc3ccccc3c21 [TCMDC-138220],3.318%
14,COc1cccc(-c2cnc(-c3ccncc3)nc2C2CCN(Cc3ccc(NC(C)=O)cc3)CC2)c1 [TCMDC-124592],1.604%
15,c1ccc(Oc2ccc(Nc3ccnc4cc(-c5csc(CNCCN6CCOCC6)n5)ccc34)cc2)cc1 [TCMDC-138407],5.088%
16,Cc1c(Cc2ccccc2Cl)cnc2nc(N)nc(N)c12 [TCMDC-137245],7.074%
17,CCN(CC)CCOc1ccc(C(O)(C#CC(O)(c2ccc(C)cc2)c2ccc(OCCN(CC)CC)cc2)c2ccc(C)cc2)cc1 (stereo not shown) [TCMDC-137198],113%
18,CN1CCCN(Cc2cccc(-c3cccc(NC(=O)c4ccc(C#N)cc4)c3)c2)CC1 [TCMDC-132655],11.69%
19,NC(=O)c1cccc(C(=O)Nc2cccc(-c3ccc(-c4nc5ccccc5[nH]4)s3)c2)c1 [TCMDC-132195],9.45%
20,CCc1ccc(CN(Cc2ccc(C)cc2)Cc2ccc(NC(C)=O)cc2)cc1 [TCMDC-140034],13.22%
21,CC(=NN=C(N)N)c1ccc2ccc3ccccc3c2c1 [TCMDC-137667],76.83%
